Source: PubChem BioAssay (ICCB-Longwood Screening Facility, Harvard Medical School)
Ba CapD inh: Bacillus anthracis CapD inhibitors, primary screen, biochemical, fluorescence intensity; CapD gamma-glutamyltranspeptidase (Bacillus anthracis Ames Ancestor); purified CapD enzyme, fluorescence intensity read-out; active compounds read low; z-score (concentration not given with the values); 140,000 compounds, 0.23% hits; AID 492967, 2010; in the data active means z-score mostly below about -2.9, no sharp cut-off; inactive means mostly above about -1.9
* marks the source's active call; other numbers are inactive results; ! = not active in a repeat. The entries come from a sample that favours hits as a whole.

SMILES	Ba CapD inh
O=S(=O)(c1cccc(C(F)(F)F)c1)N1CCN(c2ncccn2)CC1	0.36
Cc1ccc(CNC(=O)CCn2nc(C)c(S(=O)(=O)N3CCCC3)c2C)cc1	0.86
Cc1nn2c(CN(C(=O)c3ccccc3)c3ccccc3)nnc2c2ccccc12	4
O=C1C=C(/C=C/c2ccccc2)C[C@H](c2ccccc2)[C@H]1n1cnc([N+](=O)[O-])c1	5.7
O=C(O)CN1C(=O)/C(=C\c2cc([N+](=O)[O-])ccc2O)SC1=S	-5.2*
CCN1CCN(C(c2cccs2)C(C)NC(=O)Cc2cccs2)CC1 (centres undefined)	0.17
Cc1nc2ccc(NC(=O)c3cccc(Br)c3)cc2s1	-0.085
CCCOC(=O)C1C2C=CC3(CN(CCc4ccccc4)C(=O)C13)O2 (centres undefined)	0.54
CN(C)/C=C/C=C1\CCc2ccccc2C1=O	-0.79
COc1ccc(NC(=O)c2sc(=S)n3c2[nH]c(=O)c2ccccc23)cc1	-2.3
Cc1ccc(-n2nc3c(c2NC(=O)c2ccc(S(=O)(=O)N(C)C)cc2)CS(=O)(=O)C3)cc1	-0.45
COc1ccc2[nH]cc(CCNS(C)(=O)=O)c2c1	0.44
CCOC(=O)c1sc2nc(SCC#N)n(Cc3ccco3)c(=O)c2c1C	4
O=C(O)CC/C(=N\Nc1ccc([N+](=O)[O-])cc1)c1ccccc1	-3.6*
COc1cccc(/C=C/C(=O)O)c1	16
CN(C)/C=C/C(=O)c1ccsc1	-6.3*
O=C1CCCC2=C1C(c1ccncc1)Nc1ccccc1N2 (centres undefined)	-1.7
CC(=O)N(C)c1ccc(NC(=O)COc2ccc3ccccc3c2)cc1	0.48
O=C(/C=C/c1ccccc1)C1(O)CCCCC1	-0.89
CCOC(=O)C1=C(O)/C(=C/c2ccc(C)o2)SC1=NC(=O)c1ccccc1	-0.13
COc1ccccc1NC(=O)c1sc2nc(C)nc(N3CCCCC3)c2c1C	-0.8
CSC(=CC(=O)c1ccco1)SC	-2.2
C/C(=C\C(=O)c1ccc(C)o1)Nc1ccc(F)c(C)c1	-2.4
CN(C)c1ccc(C=C(C#N)C#N)cc1	-0.06
COc1cc(C2N(Cc3ccccc3)CCN2Cc2ccccc2)ccc1OCc1ccccc1	-1
SMILES	Ba CapD inh
N#CC1=C(c2ccc(Cl)cc2)COC1=O	2.9
Cc1ccc(N=NN(C)C)cc1	-1
CCN(CC)C(=O)c1ccc(COc2cccc3ccccc23)o1	1.8
CC(C)NC(=O)Cn1ncc2c1-c1ccccc1OC2	-0.46
NC(CO)C(=O)N/N=C/c1ccc(O)c(O)c1O (centres undefined)	-6.9*
Cc1ccc(-c2nc(N3CCOCC3)nc3ccccc23)cc1	0.53
CC(C)(C)C(=O)Nc1ncnc2sc3c(c12)CCCC3	-0.32
CN1CCN(Cc2cc3cccc4c3n(c2=O)CCC4)CC1	13
COc1ccc(C(=O)C[n+]2ccccc2)cc1	-0.54
C=CCN1C(=O)/C(=C\c2ccccc2)C(C(=O)OC)=C1C	-1.3
O=C(Nc1ccc(F)cc1)c1cc(-c2cccs2)nc2ccccc12	0.6
CCOC(=O)/C(C#N)=C/Nc1ccn[nH]1	-1.9
CC(=O)Oc1ccc(C2Nc3c(C(=O)O)ccc([N+](=O)[O-])c3C3C=CCC32)cc1 (centres undefined)	-2.7*
Cc1ccc(NC2OC(CO)C(O)C2O)cc1C (centres undefined)	0.56
COc1ccc(N2CCN(c3cc(N(C)CCO)c([N+](=O)[O-])c4nonc34)CC2)cc1	-1.2
O=C(O)COc1ccccc1/C=C1/SC(=S)N(c2cccnc2)C1=O	-4*
COc1ccccc1C(O)(c1ccc(O)cc1)C(CN1CCOCC1)c1ccccc1 (centres undefined)	-0.57
O=C1CC(=O)c2c1cccc2[N+](=O)[O-]	-2.2
OCC1OC(Nc2ccccn2)C(O)C(O)C1O (centres undefined)	-0.04
Cc1ccnc(NC(=O)CSC2=NC(=O)C(c3ccccc3)C(=O)N2)c1 (centres undefined)	7.1
Cc1cc(/C=C2\C(=O)NC(=O)N(c3ccc(Br)cc3)C2=O)c(C)n1-c1cc(C(=O)O)cc(C(=O)O)c1	-0.94
COc1ccc(N2C(=O)C(O)=CC2(OC)c2ccccc2)cc1 (centres undefined)	-4.5*
CC1=NN(c2ccccc2)C(=O)C1	-0.89
CCCN(CCC)C(=O)Cn1c(=O)n(CCC(=O)NCCc2ccccc2)c(=O)c2ccccc21	0.53
O=C(Nc1c(C(=O)N2CCOCC2)oc2ccccc12)c1cccs1	-3.6*
SMILES	Ba CapD inh
O=C(NN1S(=O)(=O)c2ccccc2S1(=O)=O)c1nsnc1NCCCl	-6.3*
CCOC(=O)Cn1c(=NC(=O)c2ccccc2Br)sc2cc(C)ccc21	1.5
CC1=NN(c2ccc(C(=O)NCc3ccc(N(C)C)cc3)cc2)C(=O)C1	-1.1
CC(N)CCCC(C)(C)O (centres undefined)	-4.1*!
CCc1ccccc1N(C)S(=O)(=O)c1c(C)noc1/C=C/N1CCOCC1	-3.4
CCSc1nnc(Cc2cc(=O)[nH]c(=O)[nH]2)n1-c1cccc(C)c1	-0.18
Cc1ccc(C)n1-c1ccccc1C1C=NNC1=O (centres undefined)	-4.1*
O=C(NCc1ccccc1)Nc1ccccc1	-0.62
N#CC(C(=O)c1ccco1)=C1SCCCS1	-2
Cc1cccc(/C=C2\Sc3ccc(C(=O)NC(C)C)cc3N(C)C2=O)c1	-0.11
COC(=O)C1=CCCN(C)C1	-0.55
N#C/C(=C\C=C\c1ccco1)C(N)=S	-12*
Cc1ccc(S(=O)(=O)c2nc(C)oc2N(C)C)cc1	-3*
CC(=S)/C=C1\Sc2ccccc2N1C	-5.3*
COc1cccc(OCC(=O)Nc2cccc(C(=O)O)c2C)c1	0.51
CCOC(=O)/C(C#N)=C/Nc1ccc2c(c1)OCO2	-0.6
COc1cc(/C=C2\C(=O)NC(=S)N(c3ccc(Cl)cc3)C2=O)cc([N+](=O)[O-])c1O	-2.8
N#C/C(=N\O)C(=O)c1ccco1	-4.6*
N#C/C(=C\C=C\c1ccco1)c1nc2c(s1)CCCC2	-3.6
N=C1S/C(=C\c2ccco2)C(=O)N1c1ccc(Oc2ccccc2)cc1	-0.19
O/N=C1/CCCc2occc21	-0.35
COC(=O)c1ccccc1NC(=O)c1cc(-c2ccco2)on1	0.52
COc1ccc2nc(Sc3ccc(C(F)(F)F)cc3[N+](=O)[O-])[nH]c2c1	-0.21
O=C1CSc2ccc(C(=O)N3CCN(c4cccc(C(F)(F)F)c4)CC3)cc2N1	6.5
CCCN1CCN(C(=O)c2sc3nc4n(c(=O)c3c2C)CCCC4)CC1	0.71
O=C(NC1CCCCCC1)c1cn(-c2ccc(F)cc2)nn1	0.33
CC1CCN(C(=O)c2cc3c(=O)[nH]c4ccccc4c3s2)CC1	7.1
CN(C(=O)c1ccc(F)cc1)c1ccc(OCC(=O)NCc2ccncc2)cc1	0.3
COc1cccc2c1oc(=O)c1c(N)nc3c(c12)CCCC3	7.2
